Assay [1] can be described thus: qHTS assay to identify small molecule antagonists of the constitutive androstane receptor (CAR) signaling pathway - cell viability counter screen (AID 1224837). Also: nearly all actives have a fitted effect of over 45% in size. An outline of the steps: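 HepG2 cells stably carrying hCAR and CYP2B6-2.2kb reporter, stimulated with 50 nM CITCO and compounds at 15 concentrations for 23 h at 37 C. Viability measured by CellTiter-Fluor fluorescence.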
For orientation: qHTS replaces the single test concentration by a dilution series.

Assay [2] deals with Nuclear receptor subfamily 1 group I member 3 (Homo sapiens) (UniProt Q14994). Nature of the assay: qHTS assay to identify small molecule agonists of the constitutive androstane receptor (CAR) signaling pathway (AID 1224839). Also: nearly all actives have a fitted effect of over 15% in size. The essentials:
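HepG2 cells stably co-transfected with hCAR and a CYP2B6-2.2kb luciferase reporter; compounds at 15 concentrations with 0.75 uM PK11195 present. After 24 hr at 37 C, luciferase read by ONE-Glo luminescence.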

A short description of assay [3]: qHTS assay to identify small molecule antagonists of the estrogen related receptor signaling pathway with the pleiotropic PPARgamma coactivator (PGC) from Tox21 10K library - cell viability counter screen (AID 1224840; active = well fitted cell-killing curve with a large enough effect in the repeat runs, not every such curve was filed as active; also: nearly all actives have a fitted effect of over 40% in size). The essentials: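 PGC/ERR cells (2,000/well) plated 6 h, then compound-treated for 17.5 h at 37 C. Viability measured by CellTiter-Fluor fluorescence after 30 min at 37 C, multiplexed with the pathway assay.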

The nature of assay [4]: qHTS assay to identify small molecule agonists of the hypoxia (HIF-1) signaling pathway - cell viability counter screen (AID 1224844; calls by dose curve; also: nearly all actives have a fitted effect of over 50% in size). An outline of the steps: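 HRE-bla ME-180 cells, 2,000/well in 0.5% dialyzed FBS medium, treated 17 h at 37C with compounds. Viability read in the same wells as the bla reporter, by CellTiter-Glo luminescence after 30 min at room temperature.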

The nature of assay [5]: qHTS assay to identify small molecule agonists of the hypoxia (HIF-1) signaling pathway (AID 1224846; active = well fitted activation curve with a large enough effect in the signal ratio in the repeat runs, not every such curve was filed as active; the % refers to the signal ratio; also: potency is read from the fitted curve at half-maximal effect). The essentials: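 HRE-bla ME-180 beta-lactamase reporter cells in medium with 0.5% dialyzed FBS, pre-incubated 5 h then exposed to compounds 17 h at 37C, 5% CO2; reporter induction read with CCF4-AM FRET substrate.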
The nature of assay [6]: qHTS assay to identify small molecule agonists of H2AX - cell viability counter screen (AID 1224847; calls by dose curve; also: top concentration of the series differs between compounds; nearly all actives have a fitted effect of over 30% in size). The essentials:
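CHO-K1 cells plated overnight at 37C, then exposed 3 h at 37C to compounds at 15 concentrations (0.76% DMSO final). Viability by CellTiter-Glo luminescence after 30 min at room temperature.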

Assay [7] in a line: qHTS assay to identify small molecule antagonists of the estrogen related receptor (ERR) signaling pathway from Tox21 library (AID 1224848). Also: nearly all actives have a fitted effect of over 50% in size. The essentials: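 Luminescent reporter read-out (ONE-Glo) from NTP's ERR cell line after 18 h treatment at 37 C with DMSO-dissolved Tox21 compounds; cells pre-plated 6 h beforehand at 2,000 per well.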
Assay [8] in a line: qHTS assay to identify small molecule agonists of the estrogen related receptor (ERR) signaling pathway from Tox21 library (AID 1224849; calls by dose curve; also: nearly all actives have a fitted effect of over 15% in size). Conditions: ERR reporter cell line, ONE-Glo luciferase, 18 h; at 92.4 µM (top of the series) unless noted. An outline of the steps: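 ERR reporter cells (NTP line) pre-incubated 6 hours at 37 C, then exposed to compounds for 18 hours at 37 C. ONE-Glo luciferase luminescence was read after 30 minutes at room temperature.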

A short description of assay [9]: qHTS RealTime-Glo MT Cell Viability Assay in HepG2 cells - 24 hour (AID 1224867). Also: nearly all actives have a fitted effect of over 50% in size. Also: potency is read from the fitted curve at half-maximal effect. The essentials: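 Tox21 10K library screened in qHTS format on HepG2 cells carrying RealTime-Glo reagents. Compounds were added after a 5 h preincubation, and the luminescent signal from continuous culture was measured repeatedly during 40 h treatment.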
Assay [10] in a line: qHTS RealTime-Glo MT Cell Viability Assay in HEK293 cells - 32 hour (AID 1224868). Also: nearly all actives have a fitted effect of over 50% in size. Also: potency is read from the fitted curve at half-maximal effect. An outline of the steps: (§1)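 Luminescence generated by NanoLuc from substrate produced by living HEK293 cells served as the viability signal. Each value reflects the reading at its stated time point during continuous 40 h compound exposure at 37 C.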
A short description of assay [11]: A CellTox Green Cytotoxicity Assay to monitor cytotoxicity in HEK293 cells - 0 hour (AID 1224869). Also: nearly all actives have a fitted effect of over 50% in size. The essentials: (§2)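 HEK293 cells, 600/well, were preincubated 5 hours and then exposed to compounds at 37 C for up to 40 hours. A cell-impermeant cyanine dye staining dead-cell DNA was read by fluorescence at 0, 8, 16, 24, 32 and 40 h time points.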
The nature of assay [12]: qHTS RealTime-Glo MT Cell Viability Assay in HepG2 cells - 40 hour (AID 1224870). Also: nearly all actives have a fitted effect of over 50% in size. An outline of the steps: (§3)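 HepG2 cells (600/well) mixed with RealTime-Glo MT reagent, settled 5 h at 37 C/5% CO2 before compound addition. Nonlytic NanoLuc luminescence from viable-cell prosubstrate reduction read repeatedly during 40 h treatment at 37 C.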
Assay [13] is described as follows: qHTS RealTime-Glo MT Cell Viability Assay in HEK293 cells - 16 hour (AID 1224872). Also: nearly all actives have a fitted effect of over 50% in size. Also: potency is read from the fitted curve at half-maximal effect. The essentials: as §1
The nature of assay [14]: qHTS RealTime-Glo MT Cell Viability Assay in HepG2 cells - 8 hour (AID 1224873). Also: nearly all actives have a fitted effect of over 55% in size. The essentials: as §3
The target of assay [15] is Nuclear receptor subfamily 1 group I member 3 (Homo sapiens) (UniProt Q14994). Nature of the assay: qHTS assay to identify small molecule antagonists of the constitutive androstane receptor (CAR) signaling pathway (AID 1224838). Also: nearly all actives have a fitted effect of over 40% in size. An outline of the steps: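 HepG2 cells stably carrying hCAR and a CYP2B6-2.2kb luciferase reporter, seeded 4 hrs before compound (15 concentrations). Stimulated with 50 nM CITCO for 24 hr at 37 C. ONE-Glo luminescence read after 30 min at room temperature.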

Assay [16] is described as follows: qHTS assay to identify small molecule agonists of H2AX (AID 1224845; active = well fitted activation curve with a large enough effect in the signal ratio in the repeat runs, not every such curve was filed as active; the % refers to the signal ratio). An outline of the steps:
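Wild-type CHO-K1 cells, plated overnight, exposed 3hr at 37C to 15 concentrations (0.76% DMSO final). Lysed, then HTRF anti-pH2AX (S139) cryptate and anti-H2AX-d2 antibodies, 24 hr room temperature; 665/620 nm emission read.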

Assay [17] can be described thus: qHTS assay to identify small molecule antagonists of the estrogen related receptor signaling pathway with the pleiotropic PPARgamma coactivator (PGC) from Tox21 10K library (AID 1224841; call rule not given here). The essentials:
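PGC/ERR cell line, 2,000 cells/well, pre-incubated 6 hours at 37 C, then exposed to compounds for 18 hours at 37 C; luciferase read with One-Glo luminescence after 30 min at room temperature.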

Assay [18] concerns the target Thyrotropin receptor (Homo sapiens) (UniProt P16473). Description: qHTS assay to identify small molecule agonists of the thyroid stimulating hormone receptor (TSHR) signaling pathway (AID 1224843; calls by dose curve; also: nearly all actives have a fitted effect of over 45% in size). The essentials: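 Steps: seed 800 TSHR-HEK293 cells per well; add test compound and hold 30 min at ambient temperature; dispense cAMP-d2 then anti-cAMP cryptate; incubate 1 h at ambient; measure fluorescence intensity.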

Assay [19] in a line: A CellTox Green Cytotoxicity Assay to monitor cytotoxicity in HEK293 cells - 40 hour (AID 1224871). Also: nearly all actives have a fitted effect of over 45% in size. The essentials: as §2
Assay [20] is described as follows: qHTS assay to identify small molecule agonists of the estrogen related receptor signaling pathway with the pleiotropic PPARgamma coactivator (PGC) from Tox21 10K library (AID 1224842). Also: nearly all actives have a fitted effect of over 15% in size. An outline of the steps: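 PGC/ERR reporter cell line, 2,000 cells per well, incubated 6 h at 37 C before 23 nL compound in DMSO was added. After 18 h at 37 C, One-Glo luminescence read following 30 min at room temperature.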

A number with no mark means an inactive call. Records with an inconclusive call do not appear. The source made the active and inactive calls. Unless noted, calls follow the shape of the dose curve; as a rule, active = well fitted curve in the direction sought with a large enough effect in the repeat runs; inconclusive = weak or mixed curves; inactive = no such curve, though single readings can be large; an effect the other way counts as inactive or inconclusive.
% is scaled to controls: 0 for no effect and ±100 for the full control effect.

Thyrotropin receptor (Homo sapiens), sequence (P16473 whole entry, looked up): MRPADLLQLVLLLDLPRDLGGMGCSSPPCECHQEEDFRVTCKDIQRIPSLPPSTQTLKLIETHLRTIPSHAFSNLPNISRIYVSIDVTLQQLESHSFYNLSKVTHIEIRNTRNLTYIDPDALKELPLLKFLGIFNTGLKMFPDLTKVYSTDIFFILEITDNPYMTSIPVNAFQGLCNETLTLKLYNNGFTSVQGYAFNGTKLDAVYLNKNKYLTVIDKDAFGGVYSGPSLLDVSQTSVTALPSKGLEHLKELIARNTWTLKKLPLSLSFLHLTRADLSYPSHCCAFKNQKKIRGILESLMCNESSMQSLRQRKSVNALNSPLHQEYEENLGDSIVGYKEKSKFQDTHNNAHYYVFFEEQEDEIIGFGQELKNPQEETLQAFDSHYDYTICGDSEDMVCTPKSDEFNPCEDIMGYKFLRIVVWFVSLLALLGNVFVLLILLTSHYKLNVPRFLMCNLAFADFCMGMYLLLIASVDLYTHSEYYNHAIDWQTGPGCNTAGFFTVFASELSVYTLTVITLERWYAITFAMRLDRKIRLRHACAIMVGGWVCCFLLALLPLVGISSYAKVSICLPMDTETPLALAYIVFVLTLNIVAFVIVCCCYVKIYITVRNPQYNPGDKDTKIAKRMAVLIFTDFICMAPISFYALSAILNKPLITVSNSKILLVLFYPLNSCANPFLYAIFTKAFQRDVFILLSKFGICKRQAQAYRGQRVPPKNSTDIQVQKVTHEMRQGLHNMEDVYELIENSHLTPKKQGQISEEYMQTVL
Nuclear receptor subfamily 1 group I member 3 (Homo sapiens), sequence (Q14994 whole entry, looked up): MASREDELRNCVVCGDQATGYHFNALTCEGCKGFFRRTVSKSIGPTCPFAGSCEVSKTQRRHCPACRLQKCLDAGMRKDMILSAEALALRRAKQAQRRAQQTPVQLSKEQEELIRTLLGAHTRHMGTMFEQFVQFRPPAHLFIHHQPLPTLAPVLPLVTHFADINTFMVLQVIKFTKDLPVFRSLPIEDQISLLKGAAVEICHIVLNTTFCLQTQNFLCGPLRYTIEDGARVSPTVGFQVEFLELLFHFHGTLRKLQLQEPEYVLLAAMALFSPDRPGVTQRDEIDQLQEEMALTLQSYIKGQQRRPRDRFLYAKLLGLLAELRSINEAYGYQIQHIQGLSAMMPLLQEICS

Turning to `C=CC(=O)O[C@H]1C[C@@H]2CC[C@@]1(C)C2(C)C`, the Potency result in assay [1], in assay [2], in assay [3], in assay [4], in assay [5] and in assay [6] was “inactive” in each case. Besides, the Potency result in assay [7], in assay [9], in assay [10], in [11], in assay [12] and in assay [13] was “inactive” in each case. Further, the Potency entry in [14] was “inactive”. For the same molecule, the activity change, positive = activation in assay [8] was 1.18%.

As for `N#CCCOCCC#N`, the Potency entry in assay [1], in assay [15], in assay [3], in assay [4], in assay [16] and in [5] was “inactive” throughout. For the same molecule, the Potency entry in [6], in [7], in assay [9], in [10], in assay [11] and in [13] was “inactive” throughout. In addition, the activity change, positive = activation in assay [8] is 1.08%.

As for `Nc1ccc2c(S(=O)(=O)O)cccc2c1S(=O)(=O)O`, the Potency entry in assay [1], in assay [3], in assay [17], in [18], in assay [4] and in assay [5] was “inactive” throughout. The Potency entry in [6], in assay [7], in assay [9], in assay [10], in assay [11] and in assay [12] was “inactive” throughout. For the same molecule, the Potency entry in assay [19], in [13] and in assay [14] was “inactive” throughout. For the same molecule, the activity change, positive = activation in [8] was -1.51% [at 42.5 µM].

Turning to `Cc1ccc(C=O)cc1`, the Potency result in assay [1], in assay [3], in assay [18], in assay [4], in assay [16] and in [5] was “inactive” each time. Moreover, the Potency result in [9], in assay [10], in assay [11], in [12], in assay [19] and in assay [13] was “inactive” each time. Also, the Potency entry in assay [14] was “inactive”.

On to `CC(Cc1ccc(O)c(O)c1)C(C)Cc1ccc(O)c(O)c1` (configuration not stated), for which the Potency result in assay [1], in assay [15], in assay [18], in assay [4], in assay [11] and in assay [19] was “inactive” throughout. Moreover, the activity change, positive = activation in assay [8] is -42.5%. For the same molecule, the Potency in [9] is 43.6 µM (active); in [10], 34.7 µM (active); in assay [13], 49 µM (active).

`Cc1c[nH]c(=O)[nH]c1=O`: the Potency result in assay [1], in assay [3], in [17], in [20], in assay [18] and in assay [4] was “inactive” each time. Besides, the Potency entry in assay [16], in [5], in [6], in assay [7], in [9] and in [10] was “inactive” each time. Besides, the Potency entry in assay [11], in [12], in [19], in assay [13] and in assay [14] was “inactive” throughout. The activity change, positive = activation in assay [8] is 0.0206%.

`C1=CCCC1`: the Potency entry in assay [1], in assay [3], in assay [18], in [4], in assay [16] and in assay [5] was “inactive” in each case. Further, the Potency entry in assay [6], in assay [9], in assay [12] and in assay [14] was “inactive” each time.

With `CC1=CC[C@@H](C(C)(C)O)CC1`, the Potency result in assay [1], in assay [3], in assay [18], in assay [4], in assay [16] and in [5] was “inactive” in each case. Moreover, the Potency result in assay [9], in assay [10], in assay [11], in assay [19], in [13] and in assay [14] was “inactive” in each case.

For the molecule `O=C(NCc1ncc(C(F)(F)F)cc1Cl)c1c(Cl)cccc1Cl`, the Potency entry in [1], in [2], in [4], in assay [16], in [6] and in assay [9] was “inactive” throughout. Moreover, the Potency entry in assay [11], in assay [12] and in assay [14] was “inactive” throughout. Also, the values for the Potency in assay [5] and in assay [10] were 15.5 µM (active) and 21.9 µM (active), respectively.

Values taken from PubChem BioAssay (Tox21).
